# Measurements as given in PubChem BioAssay (NCATS).
# Records with an inconclusive call do not appear. Values without a mark were called inactive. The source made the active and inactive calls. The call rests on the fitted dose curve; in most records, active means well fitted inhibition curve with a large enough effect; inconclusive means small, poorly fitted or top-dose-only effect; inactive means flat fitted curve, though single readings scatter.
# Assay: P-glycoprotein substrates identified in KB-8-5-11 adenocarcinoma cell line, qHTS therapeutic library screen (AID 1346987); further: nearly all actives have a fitted effect of over 65% in size
# Conditions: KB-8-5-11 (P-gp overexpressing) viability, CellTiter-Glo, 72 h; series mostly up to 44.5 µM; activity change, negative = cytotoxicity: at the top concentration
# In short: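 KB-8-5-11, a colchicine-selected P-gp-overexpressing KB-3-1 subline, was grown without colchicine for the assay. Cells were seeded at 500 cells/well, dosed in concentration-response and incubated 72 h at 37 degree C, 5% CO2. Viability was read by CellTiter-Glo luminescence.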
# On the % scale 0 is the no-effect control and ±100 the full control effect.
Compound,"activity change, negative = cytotoxicity",outcome
Cc1ccc(-c2c(-c3nn(C)c4ncnc(N5CCC(N6CCCCC6)C5)c34)cnn2C)cc1 (centres undefined),1.05%,–
Cc1cc(CNC(=O)c2cc(C(=O)NCc3ccc(F)c(C)c3)ncn2)ccc1F,7.81%,–
C=C1C(O)CC2C(C(=O)O)=COC(O[C@@H]3O[C@H](COC(=O)c4ccc(O)cc4)[C@@H](O)[C@H](O)[C@H]3O)C12 (some centres undefined),–,inactive [at 17.3 µM]
C[C@@H](c1ccccc1)N(C(N)=NC#N)c1cccc2ncccc12,-8.4%,–
CC1(C)CC[C@]2(C(=O)O[C@@H]3O[C@H](CO)[C@@H](O)[C@H](O)[C@H]3O)CC[C@]3(C)C(=CCC4[C@@]5(C)CC[C@H](O[C@@H]6O[C@H](C(=O)O)[C@@H](O[C@@H]7O[C@H](CO)[C@@H](O)[C@H](O)[C@H]7O)[C@H](O)[C@H]6O)C(C)(C)C5CC[C@]43C)C2C1 (some centres undefined),–,inactive [at 9.29 µM]
CC(=O)O[C@H]1C[C@@H](O)C(C)(C)C2C[C@@H](OC(C)=O)[C@]3(C)C(CC[C@@]4(C)[C@H](c5ccoc5)OC(=O)[C@H]5O[C@]543)[C@]21C (some centres undefined),–,inactive [at 17.3 µM]
C[C@@H]1O[C@@H](O[C@H]2[C@H](O[C@H]3[C@H](O[C@H]4CC[C@@]5(C)C(CC[C@]6(C)C5CC=C5[C@@H]7CC(C)(C)C[C@@H](O)[C@]7(C)CC[C@]56C)C4(C)C)O[C@H](C(=O)O)[C@@H](O)[C@@H]3O)O[C@H](C(=O)O)[C@H](O)[C@@H]2O)[C@H](O)[C@H](O)[C@H]1O (some centres undefined),–,inactive [at 9.29 µM]
CC(=O)OCC1OC(O[C@H]2CC[C@@]3(C)C(CC[C@]4(C)C3CC=C3[C@@H]5CC(C)(C)CC[C@]5(C(=O)O)CC[C@]34C)[C@]2(C)CO)C(O)C(O)C1OC1OC(C)C(O)C(OC2OCC(O)C(O)C2O)C1O (some centres undefined),–,inactive [at 9.29 µM]
CC(C)=C1CC2C(CCC2(C)O)C(C)(O)CC1=O (centres undefined),2.73%,–
CC(=O)O[C@H]1[C@H](O[C@H]2CC[C@]34C[C@]35CC[C@]3(C)[C@@H]([C@@]6(C)CC[C@@H](C(C)(C)O)O6)[C@@H](O)C[C@@]3(C)[C@@H]5C[C@H](O[C@@H]3O[C@H](CO)[C@@H](O)[C@H](O)[C@H]3O)[C@H]4C2(C)C)OC[C@@H](OC(C)=O)[C@@H]1O,–,inactive
COC1OC(=O)C2=C1C1(C)CCCC(C)(C)C1CC2O (centres undefined),3.06%,–
CC1(C)CC[C@]2(C(=O)O[C@@H]3O[C@H](CO)[C@@H](O)[C@H](O)[C@H]3O)CC[C@]3(C)C(=CCC4[C@@]5(C)CC[C@H](OC6OC(C(=O)O)C(OC7OC(CO)C(O)C(O)C7O)C(O)C6O)C(C)(C)C5CC[C@]43C)C2C1 (some centres undefined),9.04% [at 9.29 µM],–
CN(C)CC(c1ccc(O)cc1)C1(O)CCCCC1 (centres undefined),–,inactive
CC(C)=CCc1cc(O[C@@H]2O[C@H](CO[C@@H]3OC[C@](O)(CO)[C@H]3O)[C@@H](O)[C@H](O)[C@H]2O)ccc1O,–,inactive [at 17.3 µM]
O=C(O[C@H]1[C@H](Oc2ccc(O)cc2CO)O[C@H](CO)[C@@H](O)[C@@H]1O)c1ccccc1,–,inactive [at 17.3 µM]
C=C(C)C(O)COc1ccc(CC(=O)O)cc1 (centres undefined),–,inactive
C[C@]1(OC(=O)/C=C\c2ccc(O)cc2)C[C@@H](O)[C@]2(O)C=CO[C@@H](O[C@@H]3O[C@H](CO)[C@@H](O)[C@H](O)[C@H]3O)C12 (some centres undefined),–,inactive [at 17.3 µM]
CC1(CO)CCCC2(C)C3COC(=O)C3=CC(O)C12 (centres undefined),6.38%,–
CC(=O)O[C@@H]1[C@H](O[C@@H]2O[C@H](CO)[C@@H](O)[C@H](O)[C@H]2O)[C@@H](O[C@@H]2O[C@@H](C)[C@H](O)[C@@H](O[C@@H]3O[C@H](CO)[C@@H](O)[C@H](O)[C@H]3O)[C@H]2O)[C@H](OC(=O)[C@]23CCC(C)(C)C[C@H]2C2=CCC4[C@@]5(C)C[C@H](O)[C@H](O[C@@H]6O[C@H](C(=O)O)[C@@H](O)[C@H](O)[C@H]6O)[C@@](C)(C(=O)O)C5CC[C@@]4(C)[C@]2(C)CC3)O[C@@H]1C (some centres undefined),8.71% [at 9.29 µM],–
C=C[C@H]1[C@H](O[C@@H]2O[C@H](CO)[C@@H](O)[C@H](O)[C@H]2O)OC=C2C(=O)N3Cc4c([nH]c5ccccc5c4=O)[C@@H]3C[C@H]21,0.77% [at 17.3 µM],–

Compound,"activity change, negative = cytotoxicity",outcome
COC(=O)C1=CO[C@@H](O[C@@H]2O[C@H](CO)[C@@H](O)[C@H](O)[C@H]2O)C2C1CC(O)C2C (some centres undefined),–,inactive
CC(C)C1(O)NC(=O)C(CC2(O)c3ccccc3N3C(=O)C(C)(C)NC32)n2c1nc1ccccc1c2=O (centres undefined),–,inactive [at 17.3 µM]
NC(=O)[C@H](Cc1ccccc1)NC(=O)[C@H](CCCN=C(N)N)NC(=O)C12CC3CC(CC(C3)C1)C2,–,inactive [at 9.29 µM]
C/C=C(\C)C(=O)OC[C@H]1O[C@@H](O[C@H]2[C@@H](O[C@H]3O[C@H](COC(=O)/C(C)=C/C)[C@@H](O)[C@H](O)[C@H]3O[C@@H]3O[C@H](CO)[C@@H](O)[C@H](OC(=O)/C(C)=C/C)[C@H]3O)O[C@H](COC(=O)/C(C)=C/C)[C@@H](O)[C@@H]2O)[C@H](O)[C@@H](O)[C@@H]1O,–,inactive [at 9.29 µM]
C[C@@]12CC3(S(=O)(=O)O)OC(O1)[C@]1(COC(=O)c4ccccc4)[C@H]3C[C@]21O[C@@H]1O[C@H](CO)[C@@H](O)[C@H](O)[C@H]1O,8.93% [at 17.3 µM],–
CC(=O)c1[nH]cc(CCC(=O)O)c1CC(=O)O,5.66%,–
COc1cc(C(=O)OCC2=CCC3C(C(=O)O)=COC(O[C@@H]4O[C@H](CO)[C@@H](O)[C@H](O)[C@H]4O)C23)ccc1O (some centres undefined),–,inactive [at 17.3 µM]
CCOC(=O)CSc1nc2c(sc3ccccc32)c(=O)n1CCCN1CCCC1,-20.7%,–
C=C1CCC2(OC1)OC1CC3C4CC=C5CC(O)CC(O[C@@H]6OC[C@H](OC(=O)C(O)C(C)CC)[C@H](O)[C@H]6O[C@@H]6O[C@@H](C)[C@H](O)[C@@H](O)[C@H]6O)C5(C)C4CCC3(C)C1C2C (some centres undefined),–,inactive [at 9.29 µM]
C/C(=C\CO)CC/C=C(\C)C(=O)O[C@@H]1O[C@H](CO)[C@@H](O)[C@H](O)[C@H]1O,–,inactive
Nc1ncnc2c1ncn2[C@H]1O[C@@H](C(=O)N2CCN(CC(=O)Nc3cccc4c3CNC4=O)CC2)[C@H](O)[C@@H]1O,–,inactive
CC1(C)[C@H]2C[C@H](C/C=C\CCCC(=O)O)[C@@H](NC(=O)c3csc4ccc(O)cc34)[C@@H]1C2,–,inactive
CC(=O)/C=C/C1(O)C(C)CC(O[C@@H]2O[C@H](CO)[C@@H](O)[C@H](O)[C@H]2O)CC1(C)C (some centres undefined),–,inactive [at 17.3 µM]
O=C(O[C@@H]1O[C@H](CO)[C@@H](O)[C@H](O)[C@H]1O)c1ccccc1,–,inactive
C=C1CC2C3(C)C(O)CC(=O)C(C)(C)C3C(O)C(OC(C)=O)C2(C)C2C(=O)OC(C)(C(=O)OC)C(=O)C12C (centres undefined),4.77% [at 17.3 µM],–
C=C1[C@@H]2CC[C@@]3(C)[C@H](c4ccoc4)OC(=O)C[C@]13O[C@H]1CC(=O)C(C)(C)[C@H](C(O)C(=O)OC)[C@]12C (some centres undefined),6.35% [at 17.3 µM],–
O=C(/C=C/N1C[C@@H]2C[C@@H]1CN2c1ccccn1)c1ccccc1O,3.4%,–
C=C1CC[C@@]2(OC1)O[C@H]1CC3[C@@H]4CC=C5C[C@@H](O)C[C@@H](O[C@@H]6OC[C@H](O)[C@H](O)[C@H]6O[C@@H]6O[C@@H](C)[C@H](O)[C@@H](O)[C@H]6O)[C@]5(C)C4CC[C@]3(C)[C@H]1[C@@H]2C (some centres undefined),–,inactive [at 17.3 µM]
O=C(Cn1c2ccccc2c2nc3n(c(=O)c21)CCS3)N1CCCC1,1.03%,–
